From PubChem BioAssay (NCI)
The panel holds about 79,000 compounds, 15% with a hit somewhere; the sample as a whole holds those more often. Values without a mark were called inactive. Calls of active or inactive are those of the source. Rule as the data show it: active = growth inhibition above about 70%; inactive = the rest.

Assays:
[1] = NCI Yeast Anticancer Drug Screen. Data for the rad50 strain (AID 155);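 also: 0% = growth of vehicle-only cultures of the same strain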; conditions: S. cerevisiae rad50 strain growth inhibition; at 50.0 µM; hits give high values
Procedure, shortened: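 Yeast carrying a defined DNA repair defect were exposed to test compounds, and growth was compared with vehicle-treated controls to give percent inhibition.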

[2] = NCI Yeast Anticancer Drug Screen. Data for the mec2-1 strain (AID 157); conditions: S. cerevisiae mec2-1 strain, at 50.0 µM, hits give high values
Procedure, shortened: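 Growth inhibition is read against vehicle-treated controls after compound exposure of the mec2-1 yeast strain, which is defective in DNA damage repair or cell cycle control.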

[3] = NCI Yeast Anticancer Drug Screen. Data for the sgs1 mgt1 strain (AID 161);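 also: 0% = growth of cultures given vehicle only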; conditions: S. cerevisiae sgs1 mgt1 strain, at 50.0 µM, hits give high values
Procedure, shortened: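 Percent growth inhibition was derived by comparing compound-exposed mutant yeast with vehicle-exposed cultures. The strain carries alterations in DNA damage repair.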

[4] = NCI Yeast Anticancer Drug Screen. Data for the cln2 rad14 strain (AID 165);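 also: 0% = growth equal to vehicle treated cultures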; conditions: S. cerevisiae cln2 rad14 strain, at 50.0 µM, hits give high values
Procedure, shortened: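 Growth inhibition, relative to vehicle-treated controls, is the read-out. The test organism is a yeast strain with defined genetic alterations, cln2 rad14.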

[5] = NCI Yeast Anticancer Drug Screen. Data for the bub3 strain (AID 167); conditions: S. cerevisiae bub3 mutant strain, at 50.0 µM, hits give high values
Procedure, shortened: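 Compounds were applied to a genetically altered yeast strain carrying a cell-cycle control defect. Growth inhibition was scored against vehicle-treated controls.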

[6] = NCI Yeast Anticancer Drug Screen. Data for the mlh1 rad18 strain (AID 175); conditions: S. cerevisiae mlh1 rad18 strain growth inhibition; at 50.0 µM; hits give high values
Procedure, shortened: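 Cells of a genetically altered yeast strain, deficient in DNA damage repair, were treated with compound. Their growth was then compared with that of vehicle-treated cultures to give inhibition.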

SMILES | growth inhibition [1] | growth inhibition [2] [%] | growth inhibition [3] [%] | growth inhibition [4] [%] | growth inhibition [5] | growth inhibition [6]
COC(=O)/C=C/c1cc(=O)n2c(nc3ccccc32)s1 | -11.1% | -20.1 | -13.2 | -35.2 | -41.5% | -12.2%
CN(C)c1ccc(/C=C(\C#N)C(=O)c2ccccc2)cc1Br | 0.55% | -6.1 | 1.85 | 22.7 | -15.2% | 13.8%
CCC(=O)Nc1cc(Cl)ccc1Cl | 34.2% | 11.8 | 10.4 | 10.2 | -8.9% | 11.2%
Cc1c2cnccc2c(C)c2c1c1ccccc1n2CCCCCCCl | 94.5% (active) | 69 | 49.8 | 66 | 95.7% (active) | 98.5% (active)
CC(C)=CCC/C(C)=C\CC/C(C)=C/CO | -52.5% | -77.8 | -39.6 | -26.1 | -46.7% | -41.5%
COc1cccc(C2=CCCCCC2)c1OC | 1.15% | -12.8 | -9.45 | -23 | -15.9% | 4.3%
CCCCOC1OC[N+](C)(C)CC1(C)C (configuration not stated) | 20.2% | -2.65 | -10.1 | 3.7 | -0.45% | 26.2%
CC(C)Cc1ccc(NC2=C(Cl)C(=O)c3ccccc3C2=O)cc1 | 19.3% | 19.7 | 13.7 | 25.1 | 15.1% | 28.1%
COC1(OC)C(N(C)C)=C(Cl)C(=O)/C1=C/C=O | 7.75% | -10.7 | -16.9 | -6.65 | 13.8% | -16.4%
CC(=O)C(CCC#N)(CCC#N)C(=O)Nc1ccccc1 | -9% | 10.5 | 3.35 | -6 | -2.05% | -21.5%
CC1=C(C)C(=O)c2c(OC(=O)c3ccccc3)ccc(OC(=O)c3ccccc3)c2C1=O | -18.8% | 7.7 | 19.3 | -18.7 | -1.2% | -13.8%
CC1=NN(C(=O)CC(=O)Nc2cccc(C)c2)C(=O)C1N=Nc1ccc(C(=O)O)cc1 (configuration not stated) | -33.9% | 5.95 | 12.6 | -11.7 | -2.7% | 25.9%
CC(C)(C)SCCCCO | -7.3% | 19.4 | -0.8 | 0.35 | -5.2% | -3.15%
COc1ccc(/C=N/Nc2ccc(S(=O)(=O)O)cc2)cc1 | 5.45% | -12.6 | -18.7 | -6.45 | -21.2% | 13.2%
CC(=O)Nc1c(Cl)cc2c(c1Cl)Cc1cc(N(C)C)ccc1-2 | -13.6% | -0.35 | 0.5 | 6.25 | 1.75% | -9.25%
NC(N)=NC(N)=Nc1ccccc1 | -15.9% | 14.8 | -1.8 | -5.9 | 1.15% | 11.6%
CCOc1ccc2nc(N=NC(C(C)=O)C(C)=O)sc2c1 | 26.9% | 9.8 | 1.3 | 14.1 | 5.55% | 15.9%
CSc1nc(NC2OCC(OC(C)=O)C(OC(C)=O)C2OC(C)=O)c(N=C(C)C(C)=O)c(=O)[nH]1 (configuration not stated) | -3.9% | 17.7 | 15.2 | 4.95 | 3.05% | 12.8%
ClCCCOc1ccccc1 | 21.5% | 23.2 | 22.6 | 8.55 | -5.25% | 11.6%
CC1(C)C2CCC1(C)C(NC(N)=O)C2 (configuration not stated) | -10% | 6.45 | -8.95 | -6.6 | 2.3% | 10.5%
CCOc1ccc(/C(Cl)=C(\C=O)c2ccc(OC)c(OC)c2)cc1OCC | -0.1% | -4.8 | 3.25 | -2.2 | -3.6% | 2.55%

SMILES | growth inhibition [1] | growth inhibition [2] [%] | growth inhibition [3] [%] | growth inhibition [4] [%] | growth inhibition [5] | growth inhibition [6]
COc1ccc(C)cc1NC(=S)NC(=O)c1cccc([N+](=O)[O-])c1 | 2.25% | 4.85 | 4.45 | -2.5 | 20.2% | 0.3%
Cc1ccc(C(=O)OC2C3(C)CCC(C3)C2(C)C)cc1 (configuration not stated) | 15.9% | 18.3 | 14.3 | -37.2 | 10.2% | -0.15%
O=C(O)CNCc1ccc(F)cc1 | -1.85% | -10 | -14.7 | -74.4 | 13.2% | -5.9%
[N-]=[N+]=Nc1ccc(-c2nc(N)nc(N)n2)cc1 | 11.8% | 0.35 | -2.55 | -4.75 | 6.9% | 15.2%
CC1CN(c2ccc(Cl)cc2)CC(C)(C)OC(=O)O1 (configuration not stated) | -12.2% | -16.1 | -10.6 | 0.2 | 5.45% | -2.5%
CCCC(=O)OCCCCC1CCCO1 (configuration not stated) | 13.2% | 3.6 | 8.75 | 14 | 5.45% | 11.6%
O=C1C2=C(Nc3ccccc3N2)OC1c1ccccc1Cl (configuration not stated) | -0.95% | -11.7 | -22.1 | 6.7 | -21.8% | 4%
COC(=O)c1cc(C(=O)OC)c(C/C(=N/Nc2ccc([N+](=O)[O-])cc2[N+](=O)[O-])C(=O)Nc2cccc(C(F)(F)F)c2)nc1C/C(=N/Nc1ccc([N+](=O)[O-])cc1[N+](=O)[O-])C(=O)Nc1cccc(C(F)(F)F)c1 | 57% | -5.95 | 1.15 | 25.4 | 37.9% | 59.8%
NCCN1CCCCCc2ccccc21 | -63.2% | -53 | -49.8 | -17.4 | -41.1% | -39.3%
O/N=C1\C(=C\c2ccc3c(c2)OCCO3)CCCC1C(NO)c1ccc2c(c1)OCCO2 (configuration not stated) | 13.1% | 16.7 | 29.9 | 2.8 | 16.9% | 6.15%
O/N=C1\CCC2CCCCC12 (configuration not stated) | 27.5% | 14.5 | 2.55 | 19.1 | 1.05% | 24.9%
CC(C)NC(=O)c1ccc(CON)cc1 | 5.15% | -9.7 | 2.8 | 23.5 | 35% | 9.8%
COC(=O)Oc1ccc(Cl)cc1Cl | -18.1% | -6.05 | 15.9 | -77.4 | -8.25% | 5.7%
CC(C)/C(=N\[N+](C)(C)C)c1ccccc1 | 0.4% | -22.8 | -21.8 | -3.05 | -22.7% | 5.15%
CC(=O)OC12c3ccccc3C(c3ccccc31)C1C(=O)N(c3ccccn3)C(=O)C12 (configuration not stated) | -23.6% | -7.4 | 5.9 | 3.35 | 9.9% | 5.6%
O=C1CSC(c2cccs2)N1c1nncs1 (configuration not stated) | 27.4% | -14.8 | 19.3 | 14.6 | 11.6% | 21.6%
CCCCCCCCN(CCCCCCCC)CC(O)c1ccc2cc(Br)c3ccccc3c2c1 (configuration not stated) | 25.9% | 26.2 | 46.5 | 47.1 | 24% | 49.4%
CCC(=O)N1C(=O)C(C)C23c4ccccc4C(=O)N2CCCN13 (configuration not stated) | 4.35% | -13.1 | -1.8 | 11.1 | 1.8% | 15.8%
O=C1CC(=O)C(C(=O)c2ccccc2)N1 (configuration not stated) | 18.3% | 8.55 | 5.3 | 1.8 | 7.8% | -2.45%
c1ccc(CCN2CCN(CCc3ccccn3)CC2)nc1 | 6.25% | 6 | -6.95 | -19.6 | 3.8% | 0.2%
CC1(C)N=C(N)N=C(N)N1c1ccc(-c2ccccc2)cc1 | 2.95% | 0.9 | 20.5 | -0.75 | 32.5% | 19.5%
